Assay results reported in PubChem BioAssay AID1305 (SRMLSC, 2008).
Out of some 1,200 compounds screened, fewer than 10 were called active. Not all results are given here. A number with no mark means an inactive call. No rule for the calls is given here.

Test: sensitized control strain growth on 5-FOA – S. cerevisiae, OD615, counter-screen for RAM network inhibitor project, dose response (AID 1305);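 also: plate controls were vehicle for no effect and reference inhibitor for full effect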
Details: S. cerevisiae efflux-deficient reporter strain, 5-FOA growth OD615, 2 days, active compounds read high; at 100 µM unless noted

Compound	max inhibition
COc1ccc(C2C=C(c3ccc(Br)cc3)Nc3nc(NS(C)(=O)=O)nn32)cc1 (stereo unspecified)	3.37%
CCCNC(=O)OC[C@H]1O[C@H](CCO/N=C/[C@@H](NS(=O)(=O)c2ccc(C)cc2)[C@H](C)/C=C/CC(=O)OC)C=C[C@@H]1Oc1ccc(OC)cc1	1.46% [at 50 µM]
Fc1ccc(CSc2nnc(-c3cc4c(s3)-c3ccccc3CC4)o2)cc1	4.57%
O=C(CSc1nc(-c2ccccc2)cs1)Nc1cccc([N+](=O)[O-])c1	3.34%
COc1ccc(OC)c(C2C3=C(N=c4s/c(=C\c5cccc(O)c5)c(=O)n42)c2ccccc2CC3)c1 (stereo unspecified)	2.51% [setting not given]
CCCC(C(=O)n1nc(C)cc1C)C(NS(=O)(=O)c1ccc(C)cc1)c1ccccc1 (stereo unspecified)	2.29% [at 1.563 µM]
O=C(NCc1ccccc1)[C@H]1C[C@@H]1[C@H](NP(=O)(c1ccccc1)c1ccccc1)c1ccccc1	2.82%
COC(=O)c1ccc(C2C(Oc3ccccc3C)C(=O)N2CCc2ccc(OC)c(OC)c2)cc1 (stereo unspecified)	3.17%
CC1CCN(C(=S)c2ccc(-c3ccc(Cl)cc3Cl)o2)CC1	4.91%
COc1ccc(/C=C/C(=O)OCC(=O)Nc2cccc(Oc3ccccc3)c2)c(OC)c1	3.76%
COc1ccc(C)cc1NC(=O)C(Sc1ccccc1)c1ccccc1 (stereo unspecified)	4.82%
NS(=O)(=O)c1ccc(NC(=S)NC(=O)c2cccc(Br)c2)cc1	2.4% [at 1.563 µM]
COc1ccc(C(=O)NC(=S)Nc2ccc(N3CCCC3)cc2)cc1OC	1.3% [setting not given]
C=CCc1ccccc1OCC(=O)N/N=C/c1ccccc1OCC	1.41%
Clc1ccccc1CSc1nnc(-c2ccco2)c(-c2ccco2)n1	7.87%
O=C(NCc1ccccc1)C1=C[C@@H](C2CCCCC2)C[C@@H](OCc2ccc(CO)cc2)O1	5.02%
CCOC(=O)c1c(C)nc2c(c1C)c(=O)oc1ccccc12	1.3% [at 25 µM]
Cc1cccc(N2CCN(C(=O)c3cnn4c(C(F)F)cc(-c5ccccc5)nc34)CC2)c1C	2.51%
Cc1ccc(CCC(=O)Nc2ncc(Cc3cc(Cl)ccc3Cl)s2)o1	2.81%
O=C(CSCc1ccc(Br)cc1)Nc1ccc(S(=O)(=O)N2CCCCCC2)cc1	2.51%
COC(=O)CCSc1cc([N+](=O)[O-])cc2c1c(C1OCCS1)nn2-c1ccccc1 (stereo unspecified)	4.89% [at 12.5 µM]
COc1ccc(OCCCn2cccc2/C=C2/C(=N)N3OC(C)=CC3=NC2=O)cc1	3.93%
O=[N+]([O-])c1ccc2oc(-c3cccc(O)c3)nc2c1	5.09% [at 25 µM]
CC(C)=CCCC1(C)C=Cc2c(ccc3c2[nH]c2cc(O)c(C)cc23)O1 (stereo unspecified)	2.74%
Cc1ccc(C(=O)c2c(NC(=O)c3ccccc3)sc(C)c2C)cc1	2.97% [setting not given]
CSc1ccccc1-c1nnc(-c2ccc(Cl)cc2)o1	2.32% [at 50 µM]
